A selection: hits, their analogues and other compounds. The true share with any hit is near 1.3%.
PKA-R2B act: activators of PKA-R2B holoenzyme, primary screen, biochemical, fluorescence polarization, Cy5-IP20, human. PKA-R2B holoenzyme dissociation; R2B truncated from residue 108, S112A mutant; 0% DMSO only, 100% 113 µM cGMP. 0.079% of 340,000 active. cAMP-dependent protein kinase catalytic subunit beta (Homo sapiens) + cAMP-dependent …. activation, % at 11.4 µM;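 active = activation above a cutoff set at the mean over all compounds plus 3 SD, cut at about 18% in these data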;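 also: higher means more holoenzyme dissociation and a rise in polarization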
Rpn11 inh: Rpn11 (PSMD14) deubiquitinase inhibitors, primary screen, biochemical, fluorescence polarization, uHTS | 26S proteasome non-ATPase regulatory subunit 14 (Homo sapiens), O00487 | human 26S proteasome, Ub4-pepOG fluorescence polarization; 20S core pre-blocked with epoxomicin | calls only at 20 µM | 0.59% of 360,000 active;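 active = inhibition at 20 µM, scaled to each plate's controls, above about 33%, limit read from the data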
PKA-R1A act: activators of PKA-R1A holoenzyme, primary screen, biochemical, fluorescence polarization, Cy5-IP20, bovine R1A, mouse PKAc. 0.083% of 340,000 active. activation, % at 11.4 µM. AID 504707, 2011. PKA-R1A dissociation; scaled: DMSO 0%, 113 µM cGMP 100%. cAMP-dependent protein kinase type I-alpha regulatory subunit (Bos taurus) + …;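 active = percent activation above the mean of all tested compounds plus 3 SD, cut at about 19% in these data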;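 also: higher means more PKAc released from R1A so a rise in polarization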
Neddyl block: inhibitors of cullin neddylation, primary screen, biochemical, TR-FRET, uHTS, NAE and Ubc12; inhibition, % at 25 µM; 0.58% of 360,000 active; AID 651699, 2012; in the data active = inhibition above about 36%
Rpn11 confirm: Rpn11 (PSMD14) deubiquitinase inhibitors, confirmation, biochemical, fluorescence polarization, single concentration | inhibition, % at 20 µM | shares compounds with Rpn11 inh | 29% of 1,900 active | purified human 26S proteasome, Ub4-pepOG fluorescence polarization; proteasome pretreated with epoxomicin
MMP-2 inh: MMP-2 enzyme inhibition, confirmation, counter-screen for RPN11 inhibitor project, biochemical, fluorescence, single concentration. shares compounds with Rpn11 inh. recombinant MMP-2, FRET peptide cleavage fluorescence. inhibition, % at 20 µM. 4% of 1,900 active. AID 602330, 2012;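 also: human MMP-2 activated beforehand with APMA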
Target sequence (P08253 whole entry, looked up): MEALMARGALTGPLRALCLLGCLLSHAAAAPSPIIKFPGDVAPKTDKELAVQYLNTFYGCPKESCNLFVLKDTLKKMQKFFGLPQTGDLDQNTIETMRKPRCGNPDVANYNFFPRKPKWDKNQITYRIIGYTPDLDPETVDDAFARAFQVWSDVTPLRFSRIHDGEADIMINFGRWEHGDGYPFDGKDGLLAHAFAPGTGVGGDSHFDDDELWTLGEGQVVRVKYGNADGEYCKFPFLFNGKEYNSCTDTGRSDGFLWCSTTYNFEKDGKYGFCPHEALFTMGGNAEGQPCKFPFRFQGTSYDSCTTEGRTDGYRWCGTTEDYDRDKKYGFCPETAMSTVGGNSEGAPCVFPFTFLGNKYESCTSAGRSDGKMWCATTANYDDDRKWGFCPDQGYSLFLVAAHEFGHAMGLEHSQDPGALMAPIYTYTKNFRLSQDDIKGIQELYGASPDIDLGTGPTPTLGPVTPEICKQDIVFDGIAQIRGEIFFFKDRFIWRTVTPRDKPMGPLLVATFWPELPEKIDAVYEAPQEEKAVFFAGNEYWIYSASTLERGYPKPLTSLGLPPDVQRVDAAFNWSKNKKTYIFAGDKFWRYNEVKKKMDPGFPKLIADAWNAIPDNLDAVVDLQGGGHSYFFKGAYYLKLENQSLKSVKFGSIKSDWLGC
Thrombin FP: bovine thrombin protease inhibition, confirmation, counter-screen for Rpn11 inhibitor project, biochemical, fluorescence polarization, single concentration. bovine thrombin cleavage of Ub4-pepOG. inhibition, % at 20 µM. 13% of 1,900 active. AID 602333, 2012. shares compounds with Rpn11 inh;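 active = mean inhibition at least 40% at 20 µM, or signal 3 deviations below plate average, so some actives read negative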
Neddyl conf: blockade of NEDD8 conjugation to cullin – biochemical, TR-FRET, single concentration, confirmation; TR-FRET cullin neddylation biochemical assay; 13% of 1,800 active; shares compounds with Neddyl block; calls only at 25 µM; AID 652217, 2013;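 also: neddylation substrate is the cullin 1 ring ligase complex with SKP2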
Of the large screens only hits and unclear results are named; the others gave an inactive call (follow-up assays come after a bar, where shown). Rule as the data show it, unless noted: active = inhibition above about 40%; inactive = the rest.

CN(C)CCCN=Cc1c(O)n(CCc2ccccc2)c(=O)[nH]c1=O	Rpn11 inh active | Rpn11 confirm 79 | MMP-2 inh inactive | Thrombin FP 62
COc1cc2c(cc1OC)-c1c(OC)c(OC)cc3c1[C@H](C2)N(C)CC3	none
CCn1c(O)c(C=Nc2ccc(S(N)(=O)=O)cc2)c(=O)n(CC)c1=S	none (not shown: Rpn11 inh)
NS(=O)(=O)c1ccc(N=Cc2c(O)n(C3CCCCC3)c(=O)n(C3CCCCC3)c2=O)cc1	Rpn11 inh active | Rpn11 confirm inactive | MMP-2 inh inactive | Thrombin FP inactive
CCCCCCC(=O)N/N=C/c1c(O)n(CCCC)c(=S)[nH]c1=O	Neddyl block 50 | Neddyl conf inactive
O=C1NC(=O)C(=Cc2ccc(N3CCOCC3)cc2)C(=O)N1	none
COC(=O)C1=C(c2ccc(OC)c(OC)c2)C[C@@H]2CC[C@H]1N2C(=O)NCc1cc(C)oc1C(F)(F)F	none
COC(=O)c1cc(C(O)(C(=O)OC)C(F)(F)F)c(/N=C/N(C)C)s1 (stereo unspecified)	none
Cc1ccc(-c2cc(-c3ccccc3)cc(-c3ccccc3)[n+]2-c2ccc(C(=O)O)cc2)cc1	Neddyl block 34 | Neddyl conf active
CC1CC2CC(=O)CCC2(C)C2CCC3(C)C(O)CCC3C12 (stereo unspecified)	none
NC(N)=N/N=C/c1ccc(N2CCOCC2)cc1	Neddyl block 54 | Neddyl conf inactive
CC1(O)CCC2C3CCC4=CC(=O)CCC4=C3C=CC21C (stereo unspecified)	Neddyl block 40 | Neddyl conf inactive
CC1(C)CN=C(NCc2ccccc2Cl)S1	none
O=C(CCC(=O)N1CCC2(CC1)OCCO2)Nc1nnc(C(F)(F)F)s1	none
CCCCn1c(O)c(/C=N/NC(=O)c2ccncc2)c(=O)[nH]c1=S	Neddyl block 40 (not shown: Rpn11 inh)
CN1C(=O)C(=Cc2ccc(Sc3ccccc3)o2)C(=O)N(C)C1=O	Rpn11 inh active | Rpn11 confirm inactive | MMP-2 inh inactive | Thrombin FP inactive
Cn1c(O)c(/C=N/NC(=O)c2ccncc2)c(=O)n(C)c1=S	Rpn11 inh active (no result: PKA-R2B act, PKA-R1A act) | Rpn11 confirm inactive | MMP-2 inh inactive | Thrombin FP inactive
O=C1NCN(c2ccccc2)C12CCN(C(c1ccnc3ccccc13)c1nnnn1-c1ccc3c(c1)OCCO3)CC2 (stereo unspecified)	none (no result: PKA-R2B act, PKA-R1A act)
Cc1ncoc1C(=O)NCC1=C(c2ccc3ccccc3c2)C[C@@H]2CC[C@H]1N2Cc1ccco1	none
O=c1cccc2n1CC1CC2CN(c2ncnc3c2cnn3-c2ccc(Cl)cc2)C1 (stereo unspecified)	none
CC[C@@H](CO)NC(=O)[C@@H]1C=C2c3cccc4[nH]cc(c34)C[C@H]2N(C)C1	Neddyl block 45
COc1cc2c(cc1O)CC1c3c(cc(O)c(OC)c3-2)CCN1C (stereo unspecified)	Neddyl block 43
COc1ccc(-n2c(/C=C/c3ccc(O)c(O)c3)nc3ccccc3c2=O)cc1	Rpn11 inh active | Rpn11 confirm 72 | MMP-2 inh inactive | Thrombin FP 53
C=CCn1c(O)c(/C=N/NC(=O)c2ccncc2)c(=O)[nH]c1=O	none
COc1ccc(-[n+]2c(-c3ccccc3)cc(-c3ccc(C)cc3)cc2-c2ccccc2)cc1	none
CCCCC(=O)N/N=C/c1c(O)n(CCc2ccccc2)c(=O)[nH]c1=O	Neddyl block 45 (no result: PKA-R2B act, PKA-R1A act) | Neddyl conf inactive
O=C1C(Br)C2CCC1C2C(=O)O (stereo unspecified)	none
Cn1c(O)c(/C=N/NC(=O)c2ccncc2)c(=O)[nH]c1=S	none (no result: PKA-R2B act, PKA-R1A act)
Cc1ccc(-n2nc(C)cc2NC(=O)COc2cc(C)cc3oc(=O)c4c(c23)CCC4)cc1	Neddyl block 43 | Neddyl conf inactive
CC(=O)OC1CCC2(C)C3CCC4(C)C(OC(C)=O)CCC4C3C(C)C2(O)C1 (stereo unspecified)	none
